TDP1 inh – blocks human tyrosyl-DNA phosphodiesterase 1; recombinant TDP1, AlphaScreen DNA substrate cleavage; 350,000 compounds, 0.28% hits; AID 485290; Potency, µM (series often up to 130 µM), for the others: at the highest dose activity change, negative = inhibition, most hits filed as inhibitors; further: on the % scale 0 is the no-effect control and ±100 the full control effect; nearly all actives have a fitted effect of over 40% in size
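Here, a 5' biotin and 3' phosphotyrosine-FITC DNA oligonucleotide reports Tdp1 activity: intact substrate bridges AlphaScreen beads, while cleavage leaves a 3' phosphate and drops signal. All incubations at room temperature.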
TDP1 cell noCPT – qHTS for Inhibitors of human tyrosyl-DNA phosphodiesterase 1 (TDP1): qHTS in cells in absence of CPT | DT40 Tdp1-/- hTDP1 cells, no CPT, ATP luminescence, 48 h | Potency, µM (titrated, usually from 46.2 µM), for inactives: at the highest dose activity change, negative = growth inhibition, actives largely listed as inhibitors | 420,000 compounds, 15% hits | AID 686978, 2013; further: on the % scale 0 is the no-effect control and ±100 the full control effect; nearly all actives have a fitted effect of over 55% in size
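Readout: luminescence from CellTiter-Glo after 30 min in the dark at RT. Cells: DT40 Tdp1-/- with stable hTDP1, 400/well. Exposure: compounds alone, ≥48 hr, 37 °C.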
TDP1 cell CPT – DT40-hTDP1 cell growth loss with CPT; chicken DT40 Tdp1-/-;hTDP1 cells + 20 nM CPT, ATP luminescence, 48 h; Potency, µM (series often up to 46.2 µM), without a hit: at the top dose activity change, negative = growth inhibition, actives largely listed as inhibitors; 420,000 compounds, 12% hits; AID 686979; further: on the % scale 0 is the no-effect control and ±100 the full control effect; nearly all actives have a fitted effect of over 55% in size
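Cell growth measured by CellTiter-Glo luminescence after a minimum 48 h, 37 C compound exposure with 20 nM CPT in Tdp1-knockout DT40 cells stably expressing hTDP1, seeded 400/well; qHTS titration format.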
ClpP mod – qHTS Assay for Activators of ClpP; Potency, µM (top dose mostly 57.5 µM), without a hit: top-dose activity change, negative = active; purified B. subtilis ClpP, FRET peptide cleavage, 20 min; 340,000 compounds, 1.9% hits; active means well fitted falling curve with a large enough effect; inconclusive means small, poorly fitted or top-dose-only effect; inactive means no such curve, though single readings can be large or run the other way; further: the source files actives as falling curves though it sought activators and does not explain the sign; nearly all actives have a fitted effect of over 65% in size
Target sequence (P80244 whole entry, looked up): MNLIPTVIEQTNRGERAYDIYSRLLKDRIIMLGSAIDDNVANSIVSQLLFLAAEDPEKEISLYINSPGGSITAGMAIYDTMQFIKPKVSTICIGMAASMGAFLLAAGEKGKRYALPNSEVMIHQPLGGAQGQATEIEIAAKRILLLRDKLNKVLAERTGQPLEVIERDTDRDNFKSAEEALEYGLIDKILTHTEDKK
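Buffer: 100 mM Tris/HCl pH8, 100 mM KCl, 0.05% low protease BSA, 2.5% glycerol, 0.01% Tween-20. ClpP 10 microg/mL final; 20 min RT; delta FRET normalized to ADEP and DMSO controls.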
* hit, by the source's call; ? = inconclusive; . = no result shown; [ ] = remark or other dose. Most compounds without a hit are left out; they make up all but 17% or so of the library. Unless noted, the call rests on the fitted dose curve; in most records, active means well fitted curve in the direction sought with a large enough effect; inconclusive means small, poorly fitted or top-dose-only effect, or another doubt; inactive means no such curve, though single readings can be large; an effect the other way counts as inactive or inconclusive. Potency means the concentration at half of the fitted maximal effect.

SMILES | TDP1 inh | TDP1 cell noCPT | TDP1 cell CPT | ClpP mod
CN(Cc1ccccc1)C(=O)c1ccc(NC(=O)Cc2cccc(NC(=O)C3CCCN(C(=O)CCc4ccccc4)C3)c2)cc1 (centres undefined) | 1% | ? | ? | -1%
Cc1ccc(CN2C(=O)CN(C3CCCCCC3)C(=O)C2c2ccc(F)cc2)cc1 (centres undefined) | 5% | 16µM* | 18µM* | -1%
Cc1noc(C)c1C(=O)N1CCC(C(=O)c2ccc(F)cc2F)CC1 | -3% | -4% | 7% | 2%
COc1ccccc1N1CCN(C(CNC(=O)c2ccco2)c2cccnc2)CC1 (centres undefined) | 3% | ? | ? | 1%
Cc1ccc(NC(=O)COC(=O)c2ccccc2OCC(=O)N(C)C)cc1 | . | ? | ? | -7%
O=C(CN1C(=O)/C(=C2\SC(=S)N(C3CCS(=O)(=O)C3)C2=O)c2ccccc21)Nc1ccccc1 (centres undefined) | -3% | 13µM* | ? | 1%
C=CCN(c1ccccc1)S(=O)(=O)c1cccc(C(=O)O)c1 | 4% | -6% | 1% | 1%
O=C(Nc1ccc(Br)cc1)C1CCCN1S(=O)(=O)c1ccc(F)cc1 (centres undefined) | 5% | 15µM* | ? | 0%
CCCCN(C(=O)Cc1cccc(F)c1)c1c(N)n(CCC)c(=O)[nH]c1=O | 6% | -3% | -17% | .
COc1ccc(C)cc1NC(=O)CN(C)S(=O)(=O)c1ccc2c(c1)CC(C)N2C(C)=O (centres undefined) | 5% | ? | 23µM* | 1%
Cc1nc(-c2ccc(S(=O)(=O)NCc3ccccc3Cl)cc2)co1 | -9% | ? | ? | -5%
O=CC1=C(N2CCOCC2)/C(=C/c2ccc(Cl)cc2)CC1 | 0% | 21µM* | ? | 3%
CCc1nc2c(OCc3ccc(OC(F)F)cc3)cccn2c1N(C)C(=O)c1ccc(OC)cc1 | . | 13µM* | 18µM* | 1%
Cc1cccc(N2CCN(S(=O)(=O)c3ccc4c(c3)CCCN4C(=O)C3CCC3)CC2C)c1 (centres undefined) | 4% | ? | ? | -7%
Cc1ccc(C(=O)Nc2cc(-c3cn4cccnc4n3)ccc2C)cc1C | 1% | -29% | ? | 4%
CC[C@]12c3[nH]c4ccc(OC)cc4c3CCN1C(=O)C(CC(=O)NC/C=C(\C)CCC=C(C)C)C[C@@H]2C(=O)N1CCN(C(=O)c2ccco2)CC1 (some centres undefined) | 6%[56.1 µM] | ? | ? | -2%
CC(=O)N1N=C(c2ccc(Br)cc2)CC1c1ccc(Br)cc1 (centres undefined) | . | -16% | -16% | -9%
COc1ccc(NC(=O)c2ccc3c(c2)S(=O)(=O)c2ccccc2C3=O)cc1 | . | -6% | -10% | 3%
COc1ccc(N(C)S(=O)(=O)c2cccc(C(=O)N(C)Cc3ccc(C)o3)c2)cc1 | 5% | ? | ? | .
CCOC(=O)Cn1c(CN2CCN(C(c3ccccc3)c3ccccc3)CC2)nc2c1c(=O)n(C)c(=O)n2C | 0% | 23µM* | ? | -5%
CCOC(=O)CSC1=C(C#N)C(=O)NC(c2ccc(OC)cc2)S1 (centres undefined) | 9% | 15µM* | 15µM* | 0%
Cc1ccc(C)c(NC(=O)C(=O)NCCc2csc(-c3ccc(C(F)(F)F)cc3)n2)c1 | 1% | ? | -50% | -5%
[O-]C(=C(C(=S)Nc1cccc2ccccc12)[n+]1ccccc1)c1ccc2c(c1)OCCO2 | . | ? | -15% | .
CC(C(=O)Nc1sc2c(c1C(=O)NCC1CCCO1)CCC2)N1C(=O)c2ccccc2C1=O (centres undefined) | -1% | -4% | -5% | 1%
Cn1c(=O)[nH]c(=O)c2c1nc(N1CCCCCC1)n2CCSc1nc2ccccc2o1 | . | -11% | -14% | 1%
CN1c2ccccc2-c2nc3ccccc3n2C1c1ccccn1 (centres undefined) | 7% | 16µM* | 16µM* | -1%
COc1ccccc1NC(=O)COC(=O)c1c(C)nn(-c2ccccc2)c1C | 0% | 18µM* | 18µM* | 1%
Cc1ccc(C(=O)CSc2nc3cc(S(=O)(=O)N4CCOCC4)ccc3o2)cc1 | 7% | ? | 18µM* | -2%
C#CCNC(=O)C[C@@H]1C[C@@]2(C(=O)OC)CCCCC=C2N(Cc2ccccc2)C1=O | . | -27% | -25% | 1%
CCOc1cc(/C=N/Nc2cc(C)nc(-n3nc(C)cc3C)n2)ccc1O | 79µM* | 2.3µM* | 2.6µM* | -3%

Bioassay records deposited in PubChem BioAssay by National Center for Advancing Translational Sciences (NCATS).
